High-throughput results: PubChem BioAssay, National Center for Advancing Translational Sciences (NCATS)
Shown are actives, neighbours in structure and some others; about 18% of the full set was active somewhere.
TDP1 block = TDP1 (human) enzyme inhibition; recombinant TDP1, AlphaScreen DNA substrate cleavage; Potency, µM (doses to about 130 µM), for inactives: at the top dose activity change, negative = inhibition, usual class: inhibitors; 350,000 compounds, 0.28% hits; Q9NUW8; also: potency is read from the fitted curve at half-maximal effect; nearly all actives have a fitted effect of over 40% in size
Target sequence (Q9NUW8 whole entry, looked up): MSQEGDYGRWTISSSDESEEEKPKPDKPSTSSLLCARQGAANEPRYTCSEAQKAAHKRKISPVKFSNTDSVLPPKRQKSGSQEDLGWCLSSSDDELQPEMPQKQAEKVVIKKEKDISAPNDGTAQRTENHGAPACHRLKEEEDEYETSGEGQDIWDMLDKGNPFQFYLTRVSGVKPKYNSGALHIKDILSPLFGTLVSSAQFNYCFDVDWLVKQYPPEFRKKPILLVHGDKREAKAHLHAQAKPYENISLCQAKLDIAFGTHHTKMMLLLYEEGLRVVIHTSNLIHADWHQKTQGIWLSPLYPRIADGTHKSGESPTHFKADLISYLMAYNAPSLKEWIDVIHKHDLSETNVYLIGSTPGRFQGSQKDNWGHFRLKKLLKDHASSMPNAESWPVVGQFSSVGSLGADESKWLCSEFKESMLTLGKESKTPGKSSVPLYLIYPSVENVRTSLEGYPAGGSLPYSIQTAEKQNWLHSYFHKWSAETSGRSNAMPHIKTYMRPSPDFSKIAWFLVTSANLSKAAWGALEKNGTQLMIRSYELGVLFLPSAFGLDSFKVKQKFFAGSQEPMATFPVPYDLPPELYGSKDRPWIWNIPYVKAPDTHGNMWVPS
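Tdp1 1 nM final; 15 min RT w/ cpd; substrate 15 nM, 5 min; beads 10 ug/ml, 10 min; AlphaScreen read. Neg ctrl: no enzyme.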
IL1B secr inh = inhibitors of inflammasome signaling (IL-1 beta secretion); activity change, % at 57.5 µM; 360,000 compounds, 4.7% hits; THP-1 LPS/ATP IL-1B secretion, AlphaLISA, 16 h; hits give low values; in the data active = activity change below about -50%; inconclusive = mostly about -30% to -49%
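Secreted IL-1B measured by AlphaLISA bead assay after 16 h compound exposure of THP-1 cells; compounds (final up to 57.5 uM) added 1 h before LPS (250 ng/mL) and ATP (1.25 mM) stimulation; lower signal means less secretion.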
TDP1 cell CPT = DT40-hTDP1 cell growth loss with CPT | chicken DT40 Tdp1-/-;hTDP1 cells + 20 nM CPT, ATP luminescence, 48 h | AID 686979 | 420,000 compounds, 12% hits | Potency, µM (highest dose often 46.2 µM), inactives show at the top dose activity change, negative = growth inhibition, usual class: inhibitors; also: potency is read from the fitted curve at half-maximal effect; nearly all actives have a fitted effect of over 55% in size
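Chicken DT40 Tdp1-/- cells complemented with human TDP1, 400 cells/well, exposed to compounds plus 20 nM camptothecin for at least 48 h at 37 C; viability read as ATP content by CellTiter-Glo luminescence.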
CtBP-E1A blk = CtBP/E1A binding inhibition; AlphaScreen GST-E1A/His-CtBP binding, 1536-well; hits give low values; AID 651724; activity change, % (concentration not given with the values); 340,000 compounds, 0.49% hits; in the data active = activity change below about -65%; inconclusive = mostly about -30% to -63%
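Homogeneous bead-based format: GST-tagged E1A captured on glutathione donor beads, His-tagged CtBP on nickel acceptor beads; compounds precede bead addition by 2 h at 37 °C.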
TDP1 cell noCPT = qHTS for Inhibitors of human tyrosyl-DNA phosphodiesterase 1 (TDP1): qHTS in cells in absence of CPT. DT40 Tdp1-/- hTDP1 cells, no CPT, ATP luminescence, 48 h. Potency, µM (highest dose often 46.2 µM), without a hit: top-dose activity change, negative = growth inhibition, most hits filed as inhibitors. 420,000 compounds, 15% hits; also: potency is read from the fitted curve at half-maximal effect; nearly all actives have a fitted effect of over 55% in size
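Seeded 400 DT40-hTDP1 cells/well (vehicle DMSO, no 20 nM CPT); pinned compounds; ≥48 hr at 37 °C; CellTiter-Glo luminescence as viability measure.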
Six1-Eya2 inh = blocks human Six1 binding to Eya2; Q15475+O00167; AlphaScreen GST-Six1/His-Eya2 binding, biochemical; hits give low values; AID 651725; 360,000 compounds, 0.56% hits; activity change, % (no concentration beside the values); in the data active = activity change below about -65%; inconclusive = mostly about -30% to -63%
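AlphaScreen luminescence read after one hour at 37 °C in darkness. Pin-transferred compounds met GST-Six1 and His-Eya2 protein (5X stock 250 nM/500 nM) plus glutathione donor and Ni-chelate acceptor beads (5X, 50 ug/mL).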
Active calls of the source: *; [ ] = dose if it differs, or a comment. Unless noted, calls follow the shape of the dose curve; as a rule, active = well fitted curve in the direction sought with a large enough effect; inconclusive = small, poorly fitted or top-dose-only effect, or another doubt; inactive = no such curve, though single readings can be large; an effect the other way counts as inactive or inconclusive. % is scaled to controls: 0 for no effect and ±100 for the full control effect.

How did O=C(NCCC1CCCCN1S(=O)(=O)c1ccccc1)C(=O)Nc1ccccc1F (centres undefined) do in these assays?
IL1B secr inh: 14; TDP1 cell CPT: 18µM*; CtBP-E1A blk: 11; TDP1 cell noCPT: 23µM*; Six1-Eya2 inh: -1

How did O=C(CCC(=O)Nc1ccccc1)N/N=C/c1ccc2c(c1)OCO2 do in these assays?
TDP1 block: 3%; IL1B secr inh: 8; TDP1 cell CPT: -18%; CtBP-E1A blk: -9; TDP1 cell noCPT: 9%; Six1-Eya2 inh: 2

Results for CCOC(=O)N1CCC(N2CCN(S(=O)(=O)c3ccc([N+](=O)[O-])cc3)CC2)CC1 ?
TDP1 block: -10%; IL1B secr inh: 0; TDP1 cell CPT: 13µM*; CtBP-E1A blk: 6; TDP1 cell noCPT: inconclusive; Six1-Eya2 inh: 1

Results for NC(=O)c1ccccc1NC(=S)NC(=O)CCc1ccccc1 ?
TDP1 block: -5%; IL1B secr inh: 11; TDP1 cell CPT: 3.7µM*; CtBP-E1A blk: 5; TDP1 cell noCPT: 2.6µM*; Six1-Eya2 inh: 2

How did COc1ccccc1/C=N/NC(=O)c1ccc2c(c1)OCO2 do in these assays?
IL1B secr inh: 2; TDP1 cell CPT: -1%; CtBP-E1A blk: 7; TDP1 cell noCPT: 1%; Six1-Eya2 inh: 1

Results for CC(C)CNS(=O)(=O)c1ccc(NC(=O)Cn2nc(-c3ccc(F)cc3)ccc2=O)cc1 ?
TDP1 block: 5%; IL1B secr inh: inconclusive; TDP1 cell CPT: inconclusive; CtBP-E1A blk: 1; TDP1 cell noCPT: inconclusive; Six1-Eya2 inh: -1

How did COc1cccc(C(NC(C)=O)c2nc(-c3ccc(C)c(C)c3)cs2)c1 (centres undefined) do in these assays?
IL1B secr inh: 16; TDP1 cell CPT: inconclusive; CtBP-E1A blk: 0; TDP1 cell noCPT: inconclusive; Six1-Eya2 inh: -4

How did Cc1ccc(C)c(S(=O)(=O)N2CCCCC2CCNC(=O)C(=O)NC2CCCC2)c1 (centres undefined) do in these assays?
IL1B secr inh: 7; TDP1 cell CPT: inconclusive; CtBP-E1A blk: 6; TDP1 cell noCPT: 16µM*; Six1-Eya2 inh: -4

How did O=C(CSc1nncn1-c1ccccc1)Nc1ccc(N2CCOCC2)cc1 do in these assays?
TDP1 block: 1%; IL1B secr inh: -6; TDP1 cell CPT: 23µM*; CtBP-E1A blk: -5; TDP1 cell noCPT: 13µM*; Six1-Eya2 inh: -2

What do the screens show for `CC(Sc1nc2ccccc2c(=O)n1CC1CCCO1)C(=O)N(C)c1ccccc1` (centres undefined)?
TDP1 block: 2%; IL1B secr inh: -3; TDP1 cell CPT: 21µM*; CtBP-E1A blk: -12; TDP1 cell noCPT: 5.8µM*; Six1-Eya2 inh: -1

What do the screens show for `Cc1cc(-c2ccc(C)c(S(=O)(=O)NCCCN3CCN(c4ccccc4F)CC3)c2)on1`?
TDP1 block: 5%; IL1B secr inh: -12; TDP1 cell CPT: inconclusive; TDP1 cell noCPT: inconclusive; Six1-Eya2 inh: -5

How did CCOc1ccc(S(=O)(=O)N/N=C\c2ccc3c(c2)OCO3)cc1 do in these assays?
TDP1 block: 3%; IL1B secr inh: 0; TDP1 cell CPT: -28%; CtBP-E1A blk: -6; TDP1 cell noCPT: -24%; Six1-Eya2 inh: 14

How did COc1ccc(/C=N/NC(=O)CSc2ccccn2)cc1OC do in these assays?
TDP1 block: -4%; IL1B secr inh: -7; TDP1 cell CPT: 12%; CtBP-E1A blk: -17; TDP1 cell noCPT: 6%; Six1-Eya2 inh: -12

What do the screens show for `COc1cccc(OC)c1OCCCOc1c(OC)cccc1OC`?
TDP1 block: -2%; IL1B secr inh: 10; TDP1 cell CPT: -13%; CtBP-E1A blk: 6; TDP1 cell noCPT: inconclusive; Six1-Eya2 inh: 1

What do the screens show for `C[C@H]1COC(=O)[C@@H](Cc2ccc(F)cc2)C/C=C\C[C@H](CC(=O)N(CCO)Cc2ccccc2)C(=O)N1`?
TDP1 block: 1%; IL1B secr inh: 24; TDP1 cell CPT: 21µM*; CtBP-E1A blk: 6; TDP1 cell noCPT: 23µM*; Six1-Eya2 inh: -2

How did CCOC(=O)c1ccccc1NC(=O)Cc1ccccc1OC do in these assays?
TDP1 block: -1%[56.1 µM]; IL1B secr inh: 1; TDP1 cell CPT: inconclusive; CtBP-E1A blk: 14; TDP1 cell noCPT: -15%; Six1-Eya2 inh: 5

Results for Cc1cccc(CCNC(=O)c2cc(=O)[nH]c3ccc(Br)cc23)c1 ?
TDP1 block: -1%

What do the screens show for `CNc1nnc(C(F)(F)F)s1`?
TDP1 block: 3%; TDP1 cell CPT: 5%; CtBP-E1A blk: 4; TDP1 cell noCPT: -4%; Six1-Eya2 inh: 14

Results for CC(=O)Nc1ccc(/C=C/C(=O)c2ccc3c(c2)OCCO3)cc1 ?
TDP1 block: 6%; IL1B secr inh: -102*; TDP1 cell CPT: inconclusive; CtBP-E1A blk: 6; TDP1 cell noCPT: inconclusive; Six1-Eya2 inh: 6

Results for CC(=O)Nc1ccc(NC(=O)C(=O)c2cn(CC(=O)N3CCCC3)c3ccccc23)cc1 ?
TDP1 block: 1%; IL1B secr inh: 9; TDP1 cell CPT: 0%; CtBP-E1A blk: -1; TDP1 cell noCPT: -21%; Six1-Eya2 inh: 6

What do the screens show for `CCOc1cc(C=NNC(=O)c2cccc(S(=O)(=O)N3CCCC3)c2)ccc1O`?
TDP1 block: 1%; IL1B secr inh: -2; TDP1 cell CPT: -29%; TDP1 cell noCPT: inconclusive; Six1-Eya2 inh: -66*

How did Clc1cccc(/C=N/Nc2nnc(Cl)c3ccccc23)c1 do in these assays?
TDP1 block: 8%; IL1B secr inh: inconclusive; TDP1 cell CPT: inconclusive; CtBP-E1A blk: 40; TDP1 cell noCPT: -24%; Six1-Eya2 inh: inconclusive

What do the screens show for `O=[N+]([O-])c1ccc(COc2cccc3cccnc23)cc1`?
IL1B secr inh: -13; TDP1 cell CPT: 11%; CtBP-E1A blk: 3; TDP1 cell noCPT: -2%; Six1-Eya2 inh: -5

What do the screens show for `Cc1ccc(C)c(N2CC(O)(c3cccs3)[N+]3=C2CCCC3)c1` (centres undefined)?
TDP1 block: 1%; IL1B secr inh: -6; TDP1 cell CPT: 8%; CtBP-E1A blk: 0; TDP1 cell noCPT: -6%; Six1-Eya2 inh: 21

Results for O=C(Nc1ccc(-c2cnco2)cc1)c1ccccc1 ?
TDP1 block: 6%; IL1B secr inh: -71*; TDP1 cell CPT: 1%; CtBP-E1A blk: -1; TDP1 cell noCPT: 2%; Six1-Eya2 inh: 6
